The full ranking holds about 4,500 sequences; the median of “log2 normalized fluorescence” is about -0.34, and the highest 2% start at about 3.3. This is one part of a sample in which the highest values are shown more often than they occur.

The target of this assay is MAX:MAX (p21) (human, UniProt P61244-2 1-151). The assay can be described thus: protein-binding microarray (anti-MAX antibody); PBM: 15 mM Tris-HCl pH 7.5, 100 mM KCl, 0.075% NP40, 7.5 mM beta-mercaptoethanol, 375 ng/ul BSA, 8 ng/ul poly(dA-dT):(dA-dT), 550 ng complex, 60 min, room tempe; high values mean tight binding. The settings on record: protein: recombinant; tags: 6xHis; chain copies: 2; label: 3' end of printed strand (linker) attached to glass slide; dsDNA, one strand shown. A digest of the protocol: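 Binding, given as log2 normalized fluorescence, was measured on a custom Agilent glass array. The array bore ~5000 unique 12-nt sequences spotted in triplicate and converted to double strands by primer extension. It was incubated with 550 ng of human His-tagged MYC:MAX or MAX:MAX dimers from E. coli for 60 min at room temperature in Tris-KCl buffer, pH 7.5, with NP40, BSA and poly(dA-dT) competitor, and bound protein was detected with anti-MAX and secondary antibodies and scanned at 543 nm.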
MAX:MAX (p21), sequence (P61244 other isoform, or with tags, fused parts or gaps): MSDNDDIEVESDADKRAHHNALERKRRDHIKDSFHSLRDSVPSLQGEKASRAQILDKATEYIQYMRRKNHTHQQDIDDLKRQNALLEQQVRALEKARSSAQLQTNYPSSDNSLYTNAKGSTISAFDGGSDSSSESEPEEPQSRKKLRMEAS
Regarding “CCGGCTGACACGTTGGATTAATAGCTAAGATTACTATATCGACG”, the binding signal was 3.03 log2 normalized fluorescence. Turning to “CCGGCTGACACTACGTATTAATAGCTAAGATTACTATATCGACG”, the binding signal was -0.11 log2 normalized fluorescence. For “CCGGCTGAGTGGCTGTATTAATAGCTAAGATTACTATATCGACG”, the binding signal was 0.1 log2 normalized fluorescence. Consider “CCGGCTGAGTTGAGGTATTAATAGCTAAGATTACTATATCGACG”, for which the binding signal is -0.631 log2 normalized fluorescence.

As to “CCGGCTGAGAGCGCGTATTAATAGCTAAGATTACTATATCGACG”, the binding signal is -0.456 log2 normalized fluorescence. As to “CCGGCTCGCACGTGGTATTAATAGCTAAGATTACTATATCGACG”, the binding signal is 3.41 log2 normalized fluorescence. Regarding “CCGGCGGACGCGTGGTATTAATAGCTAAGATTACTATATCGACG”, the binding signal was 3.14 log2 normalized fluorescence.

Regarding “CCGGCCACCACGTGGTATTAATAGCTAAGATTACTATATCGACG”, the binding signal was 3.24 log2 normalized fluorescence. Consider “CCGGCTGAACTCATGTATTAATAGCTAAGATTACTATATCGACG”, for which the binding signal is 1.71 log2 normalized fluorescence. For “CCGGCTGACACGTTTAATTAATAGCTAAGATTACTATATCGACG”, the binding signal is 2.59 log2 normalized fluorescence. With “CCGGCTTACACGTGGGATTAATAGCTAAGATTACTATATCGACG” the figure was 3.12 log2 normalized fluorescence. On to “CCGGCTGACATACAGTATTAATAGCTAAGATTACTATATCGACG”, for which the binding signal was 0.345 log2 normalized fluorescence. With “CCGGCGTGCACGTGGTATTAATAGCTAAGATTACTATATCGACG” the figure was 3.47 log2 normalized fluorescence; with “CCGGCTGAGATGGAGTATTAATAGCTAAGATTACTATATCGACG”, -0.522 log2 normalized fluorescence. Turning to “CCGGCTGGTACGTGGTCTTAATAGCTAAGATTACTATATCGACG”, the binding signal was 1.03 log2 normalized fluorescence.

For the sequence “CCGGCTTTCACTTGGTATTAATAGCTAAGATTACTATATCGACG”, the binding signal was -0.636 log2 normalized fluorescence.

“CCGGCAGACACGCGATATTAATAGCTAAGATTACTATATCGACG”: the binding signal is 2.93 log2 normalized fluorescence. With “CCGGCTGAACGCAAGTATTAATAGCTAAGATTACTATATCGACG” the figure was 0.234 log2 normalized fluorescence. Turning to “CCGGCTGCCGCGTGGTATTAATAGCTAAGATTACTATATCGACG”, the binding signal was 3.21 log2 normalized fluorescence. For the sequence “CCGGCTGACCACAAGTATTAATAGCTAAGATTACTATATCGACG”, the binding signal was 1.12 log2 normalized fluorescence. Consider “CCGGCTGACACGTGCCGTTAATAGCTAAGATTACTATATCGACG”, for which the binding signal is 3.41 log2 normalized fluorescence. In the case of “CCGGCTGAAAGATGGTATTAATAGCTAAGATTACTATATCGACG”, the binding signal is -0.31 log2 normalized fluorescence. “CCGGCCAACACGTGGTATTAATAGCTAAGATTACTATATCGACG”: the binding signal is 3.22 log2 normalized fluorescence. As for “CCGGCTGAACCGGCGTATTAATAGCTAAGATTACTATATCGACG”, the binding signal was -0.299 log2 normalized fluorescence. “CCGGCTGACACGTAGAGTTAATAGCTAAGATTACTATATCGACG”: the binding signal was 0.996 log2 normalized fluorescence. For the sequence “CCGGCTAACACGAGGTATTAATAGCTAAGATTACTATATCGACG”, the binding signal is 3.28 log2 normalized fluorescence. Regarding “CCGGCTGACACGGGTTTTTAATAGCTAAGATTACTATATCGACG”, the binding signal was 2.09 log2 normalized fluorescence. Take “CCGGCCGACACGTGGAATTAATAGCTAAGATTACTATATCGACG”: the binding signal is 3.32 log2 normalized fluorescence. With “CCGGCTGACATGAGGTATTAATAGCTAAGATTACTATATCGACG”, the binding signal is 2.52 log2 normalized fluorescence. On to “CCGGCTGATCGTGTGTATTAATAGCTAAGATTACTATATCGACG”, for which the binding signal is 1.12 log2 normalized fluorescence. As to “CCGGCCGACACCTGTTATTAATAGCTAAGATTACTATATCGACG”, the binding signal was 2.63 log2 normalized fluorescence. As to “CCGGCTGAGACGTGGGATTAATAGCTAAGATTACTATATCGACG”, the binding signal is 0.979 log2 normalized fluorescence.

For the sequence “CCGGCCGACATGTGGTATTAATAGCTAAGATTACTATATCGACG”, the binding signal was 3.18 log2 normalized fluorescence. As for “CCGGCAGAAACGTGTTATTAATAGCTAAGATTACTATATCGACG”, the binding signal is 2.96 log2 normalized fluorescence. Regarding “CCGGCTGACCGCGAGTATTAATAGCTAAGATTACTATATCGACG”, the binding signal was 1.06 log2 normalized fluorescence. For the sequence “CCGGCAGACACGTGTTATTAATAGCTAAGATTACTATATCGACG”, the binding signal is 3.42 log2 normalized fluorescence. For “CCGGCTGACACGTGCGTTTAATAGCTAAGATTACTATATCGACG”, the binding signal was 3.25 log2 normalized fluorescence. Consider “CCGGCCGACACGCGGTTTTAATAGCTAAGATTACTATATCGACG”, for which the binding signal is 3.18 log2 normalized fluorescence. As to “CCGGCTAGCACGTGTTTTTAATAGCTAAGATTACTATATCGACG”, the binding signal was 3.52 log2 normalized fluorescence. For “CCGGCAGACACGAGGTTTTAATAGCTAAGATTACTATATCGACG” the value was 3.03 log2 normalized fluorescence; for “CCGGCTGACACGTGCGATTAATAGCTAAGATTACTATATCGACG”, 3.02 log2 normalized fluorescence. As for “CCGGCTGACACGTTGTCTTAATAGCTAAGATTACTATATCGACG”, the binding signal was 3.12 log2 normalized fluorescence. Consider “CCGGCTAACACGCGGTATTAATAGCTAAGATTACTATATCGACG”, for which the binding signal is 3.35 log2 normalized fluorescence.

With “CCGGCTTACACGTGGAATTAATAGCTAAGATTACTATATCGACG”, the binding signal is 3.37 log2 normalized fluorescence.

In the case of “CCGGCTGATTGGATGTATTAATAGCTAAGATTACTATATCGACG”, the binding signal is -0.659 log2 normalized fluorescence. “CCGGCTGACCGCGTGTATTAATAGCTAAGATTACTATATCGACG”: the binding signal is 3.4 log2 normalized fluorescence.

As to “CCGGCTATTACGTGGTATTAATAGCTAAGATTACTATATCGACG”, the binding signal is 1.27 log2 normalized fluorescence. Turning to “CCGGCAGACATGTGGTGTTAATAGCTAAGATTACTATATCGACG”, the binding signal is 3.1 log2 normalized fluorescence. With “CCGGCTAACACGTGCTTTTAATAGCTAAGATTACTATATCGACG”, the binding signal was 3.33 log2 normalized fluorescence. For “CCGGCCTACACGTGGTATTAATAGCTAAGATTACTATATCGACG”, the binding signal is 3.31 log2 normalized fluorescence. Consider “CCGGCTGAACCCTCGTATTAATAGCTAAGATTACTATATCGACG”, for which the binding signal was 0.0153 log2 normalized fluorescence.

Regarding “CCGGCGAACATGTGGTATTAATAGCTAAGATTACTATATCGACG”, the binding signal was 3.2 log2 normalized fluorescence. For the sequence “CCGGCAAACACGTAGTATTAATAGCTAAGATTACTATATCGACG”, the binding signal is 2.6 log2 normalized fluorescence.
